# Source: the supplement of paper PMC8728848
# Only a selection was taken, and the strongest signals are over-represented in it overall.
# How the values were obtained:
# Assay in all cases: glycan array binding signal (z-score within array); higher = stronger binding
# Details in all cases: glycan notation: IUPAC condensed, linker removed; mutation: W10H
# [1] = molecular target: Fuc(a1-2)Gal(b1-3)GalNAc(b1-3)Gal(a1-4)Gal(b1-4)Glc
# Summary of the method: (§1)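 Glycan array data came from 3228 arrays in the Consortium for Functional Glycomics database, and only arrays with an available protein sequence were kept. Glycan names were put into IUPAC-condensed notation, and columns mapping to the same glycan were averaged. The binding signal is a within-array Z-score, averaged across arrays of one protein sequence run at different concentrations or buffers and across linkers. A negative Z-score can be read as non-binding.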
# [2] = molecular target: Fuc(a1-2)Gal(b1-3)[Fuc(a1-4)]GlcNAc
# Summary of the method: as §1
# [3] = molecular target: Fuc(a1-2)Gal(b1-4)[Fuc(a1-3)]GlcNAc(b1-3)Gal(b1-4)[Fuc(a1-3)]GlcNAc(b1-3)Gal(b1-4)[Fuc(a1-3)]GlcNAc
# Summary of the method: as §1
# [4] = molecular target: Fuc(a1-2)Gal(b1-4)[Fuc(a1-3)]GlcNAc(b1-3)[Neu5Ac(a2-6)Gal(b1-4)GlcNAc(b1-6)]Gal(b1-4)Glc
# Summary of the method: as §1
# [5] = molecular target: Fuc(a1-2)[Gal(a1-3)]Gal(b1-3)GlcNAc(b1-3)GalNAc
# Summary of the method: as §1
# [6] = molecular target: Fuc(a1-2)[Gal(a1-3)]Gal(b1-3)GlcNAc(b1-6)GalNAc
# Summary of the method: as §1
# [7] = molecular target: Fuc(a1-2)[Gal(a1-3)]Gal(b1-4)GlcNAc(b1-2)Man
# Summary of the method: as §1
# [8] = molecular target: Fuc(a1-2)[Gal(a1-3)]Gal(b1-4)GlcNAc(b1-3)[Fuc(a1-2)[Gal(a1-3)]Gal(b1-4)GlcNAc(b1-6)]GalNAc
# Summary of the method: as §1
# [9] = molecular target: Fuc(a1-2)[GalNAc(a1-3)]Gal(b1-3)GalNAc(b1-3)Gal(a1-4)Gal(b1-4)Glc
# Summary of the method: as §1
# [10] = molecular target: Fuc(a1-3)[Gal(b1-4)]GlcNAc(b1-2)Man(a1-3)[Fuc(a1-3)[Gal(b1-4)]GlcNAc(b1-2)Man(a1-6)]Man(b1-4)GlcNAc(b1-4)[Fuc(a1-6)]GlcNAc
# Summary of the method: as §1
# [11] = molecular target: Fuc(a1-3)[Gal(b1-4)]GlcNAc(b1-3)Gal(b1-4)[Fuc(a1-3)]GlcNAc
# Summary of the method: as §1
# [12] = molecular target: Fuc(a1-3)[Gal(b1-4)]GlcNAc(b1-3)GalNAc
# Summary of the method: as §1
# [13] = molecular target: Fuc(a1-3)[GalNAc(b1-4)]GlcNAc6S
# Summary of the method: as §1
# [14] = molecular target: Gal(a1-2)Gal
# Summary of the method: as §1
# [15] = molecular target: Gal(a1-3)Gal(b1-3)GlcNAc
# Summary of the method: as §1
# [16] = molecular target: Gal(a1-4)Gal(b1-4)Glc
# Summary of the method: as §1
# [17] = molecular target: Gal(a1-4)Gal(b1-4)GlcNAc(b1-3)Gal(b1-4)Glc
# Summary of the method: as §1
# [18] = molecular target: Gal(b1-2)Gal
# Summary of the method: as §1
# [19] = molecular target: Gal(b1-3)Gal
# Summary of the method: as §1
# [20] = molecular target: Gal(b1-3)GlcNAc(b1-2)Man
# Summary of the method: as §1
# [21] = molecular target: Gal(b1-3)GlcNAc(b1-3)Gal(b1-4)[Fuc(a1-3)]GlcNAc
# Summary of the method: as §1
# [22] = molecular target: Gal(b1-3)[GlcNAc(b1-6)]GalNAc
# Summary of the method: as §1
# [23] = molecular target: Gal(b1-4)GlcNAc(b1-2)Man(a1-3)[Gal(b1-4)GlcNAc(b1-2)Man(a1-6)]Man(b1-4)GlcNAc(b1-4)GlcNAc
# Summary of the method: as §1
# [24] = molecular target: Gal(b1-4)GlcNAc(b1-2)[Gal(b1-4)GlcNAc(b1-4)]Man(a1-3)[GlcNAc(b1-4)][Gal(b1-4)GlcNAc(b1-2)[Gal(b1-4)GlcNAc(b1-6)]Man(a1-6)]Man(b1-4)GlcNAc(b1-4)GlcNAc
# Summary of the method: as §1
# [25] = molecular target: Gal(b1-4)GlcNAc(b1-2)[Gal(b1-4)GlcNAc(b1-6)]Man(a1-6)[Gal(b1-4)GlcNAc(b1-2)Man(a1-3)]Man(b1-4)GlcNAc(b1-4)[Fuc(a1-6)]GlcNAc
# Summary of the method: as §1
# [26] = molecular target: Gal(b1-4)GlcNAc(b1-2)[Gal(b1-4)GlcNAc(b1-6)]Man(a1-6)[GlcNAc(b1-4)][Gal(b1-4)GlcNAc(b1-2)Man(a1-3)]Man(b1-4)GlcNAc(b1-4)GlcNAc
# Summary of the method: as §1
# [27] = molecular target: Gal(b1-4)GlcNAc(b1-3)Gal(b1-4)GlcNAc(b1-2)[Gal(b1-4)GlcNAc(b1-3)Gal(b1-4)GlcNAc(b1-6)]Man(a1-6)[Gal(b1-4)GlcNAc(b1-3)Gal(b1-4)GlcNAc(b1-2)Man(a1-3)]Man(b1-4)GlcNAc(b1-4)GlcNAc
# Summary of the method: as §1
# [28] = molecular target: Gal(b1-4)GlcNAc(b1-3)Gal(b1-4)GlcNAc(b1-6)[Gal(b1-3)]GalNAc
# Summary of the method: as §1
# [29] = molecular target: Gal(b1-4)GlcNAc(b1-3)[Fuc(a1-3)GlcNAc(b1-6)]Gal(b1-4)Glc
# Summary of the method: as §1
# [30] = molecular target: Gal(b1-4)GlcNAc(b1-6)GalNAc
# Summary of the method: as §1
# [31] = molecular target: Gal6S(b1-3)GlcNAc6S
# Summary of the method: as §1
# [32] = molecular target: Gal6S(b1-4)Glc
# Summary of the method: as §1
# [33] = molecular target: Gal6S(b1-4)GlcNAc
# Summary of the method: as §1
# [34] = molecular target: GalNAc(a1-3)Gal
# Summary of the method: as §1
# [35] = molecular target: GalNAc3S(b1-4)GlcNAc3S
# Summary of the method: as §1
# [36] = molecular target: GlcA3S(b1-3)Gal(b1-4)GlcNAc(b1-3)Gal(b1-4)Glc
# Summary of the method: as §1
# [37] = molecular target: Man(a1-2)Man(a1-2)Man(a1-6)[Man(a1-3)]Man
# Summary of the method: as §1
# [38] = molecular target: Man(a1-2)Man(a1-3)[Man(a1-2)Man(a1-6)]Man
# Summary of the method: as §1
# [39] = molecular target: Man(a1-2)Man(a1-3)[Man(a1-2)Man(a1-6)]Man(a1-6)[Man(a1-2)Man(a1-2)Man(a1-3)]Man
# Summary of the method: as §1
# [40] = molecular target: Man(a1-2)Man(a1-3)[Man(a1-2)Man(a1-6)]Man(a1-6)[Man(a1-2)Man(a1-2)Man(a1-3)]Man(b1-4)GlcNAc(b1-4)GlcNAc
# Summary of the method: as §1
# [41] = molecular target: Man(a1-2)Man(a1-3)[Man(a1-6)]Man(a1-6)[Man(a1-2)Man(a1-3)]Man(b1-4)GlcNAc(b1-4)GlcNAc
# Summary of the method: as §1
# [42] = molecular target: Man(a1-2)Man(a1-6)[Man(a1-3)]Man(a1-6)[Man(a1-2)Man(a1-2)Man(a1-3)]Man
# Summary of the method: as §1
# [43] = molecular target: Man(a1-2)Man(a1-6)[Man(a1-3)]Man(a1-6)[Man(a1-2)Man(a1-2)Man(a1-3)]Man(b1-4)GlcNAc(b1-4)GlcNAc
# Summary of the method: as §1
# [44] = molecular target: Man(a1-3)[Man(a1-6)]Man
# Summary of the method: as §1
# [45] = molecular target: Man(a1-3)[Man(a1-6)]Man(a1-6)[Man(a1-2)Man(a1-3)]Man(b1-4)GlcNAc(b1-4)GlcNAc
# Summary of the method: as §1
# [46] = molecular target: Man(a1-3)[Man(a1-6)]Man(a1-6)[Man(a1-3)]Man(b1-4)GlcNAc(b1-4)GlcNAc
# Summary of the method: as §1
# [47] = molecular target: Man(a1-3)[Man(a1-6)]Man(b1-4)GlcNAc(b1-4)GlcNAc
# Summary of the method: as §1
# [48] = molecular target: Neu5Ac(a2-3)Gal(b1-3)GalNAc(b1-3)Gal(a1-4)Gal(b1-4)Glc
# Summary of the method: as §1
# [49] = molecular target: Neu5Ac(a2-3)Gal(b1-3)GalNAc(b1-4)Gal(b1-4)Glc
# Summary of the method: as §1
# [50] = molecular target: Neu5Ac(a2-3)Gal(b1-3)GlcNAc(b1-2)Man(a1-3)[GlcNAc(b1-4)][Neu5Ac(a2-3)Gal(b1-3)GlcNAc(b1-2)Man(a1-6)]Man(b1-4)GlcNAc(b1-4)GlcNAc
# Summary of the method: as §1
# [51] = molecular target: Neu5Ac(a2-3)Gal(b1-3)GlcNAc(b1-3)GalNAc
# Summary of the method: as §1
# [52] = molecular target: Neu5Ac(a2-3)Gal(b1-4)Glc
# Summary of the method: as §1
# [53] = molecular target: Neu5Ac(a2-3)Gal(b1-4)[Fuc(a1-3)]GlcNAc6S
# Summary of the method: as §1
# [54] = molecular target: Neu5Ac(a2-6)Gal(b1-4)GlcNAc(b1-3)Gal(b1-4)GlcNAc(b1-3)Gal(b1-4)GlcNAc
# Summary of the method: as §1
# [55] = molecular target: Neu5Ac(a2-8)Neu5Ac(a2-3)[GalNAc(b1-4)]Gal(b1-4)Glc
# Summary of the method: as §1
# [56] = molecular target: Neu5Ac(a2-8)Neu5Ac(a2-8)Neu5Ac(a2-8)Neu5Ac(a2-3)[GalNAc(b1-4)]Gal(b1-4)Glc
# Summary of the method: as §1
# [57] = molecular target: Neu5Gc(b2-6)Gal(b1-4)GlcNAc
# Summary of the method: as §1
binder,measurement,setting,value
Banana lectin (Musa acuminata) (protein) MNGAIKVGAHGGNGGSAFDMGPAYRIISVKIFSGDVVDGVDVTFTYYGKTETRHYGGSGGTPHEIVLQEGEYLVGMAGEVANYHGAVVLGKLGFSTNKKAYGPFGNTGGTPFSLPIAAGKISGFFGRGGKFLDAIGVYLEPLEHHHHHH,glycan array binding signal (z-score),[1],-0.164
same,glycan array binding signal (z-score),[2],-0.188
same,glycan array binding signal (z-score),[3],-0.169
same,glycan array binding signal (z-score),[4],-0.189
same,glycan array binding signal (z-score),[5],-0.17
same,glycan array binding signal (z-score),[6],-0.147
same,glycan array binding signal (z-score),[7],-0.169
same,glycan array binding signal (z-score),[8],-0.183
same,glycan array binding signal (z-score),[9],-0.156
same,glycan array binding signal (z-score),[10],-0.148
same,glycan array binding signal (z-score),[11],-0.146
same,glycan array binding signal (z-score),[12],-0.16
same,glycan array binding signal (z-score),[13],-0.194
same,glycan array binding signal (z-score),[14],-0.177
same,glycan array binding signal (z-score),[15],-0.171
same,glycan array binding signal (z-score),[16],-0.169
same,glycan array binding signal (z-score),[17],-0.141
same,glycan array binding signal (z-score),[18],-0.172
same,glycan array binding signal (z-score),[19],-0.168
same,glycan array binding signal (z-score),[20],-0.145
same,glycan array binding signal (z-score),[21],-0.174
same,glycan array binding signal (z-score),[22],-0.157
same,glycan array binding signal (z-score),[23],-0.187
same,glycan array binding signal (z-score),[24],-0.175
same,glycan array binding signal (z-score),[25],-0.143
same,glycan array binding signal (z-score),[26],-0.204
same,glycan array binding signal (z-score),[27],-0.113
same,glycan array binding signal (z-score),[28],-0.088
same,glycan array binding signal (z-score),[29],-0.141
same,glycan array binding signal (z-score),[30],-0.163
same,glycan array binding signal (z-score),[31],-0.174
same,glycan array binding signal (z-score),[32],-0.156
same,glycan array binding signal (z-score),[33],-0.124
same,glycan array binding signal (z-score),[34],-0.158
same,glycan array binding signal (z-score),[35],-0.165
same,glycan array binding signal (z-score),[36],-0.164
same,glycan array binding signal (z-score),[37],7.33
same,glycan array binding signal (z-score),[38],2.86
same,glycan array binding signal (z-score),[39],6.5
same,glycan array binding signal (z-score),[40],2.96
same,glycan array binding signal (z-score),[41],9.34
same,glycan array binding signal (z-score),[42],5.18
same,glycan array binding signal (z-score),[43],6.56
same,glycan array binding signal (z-score),[44],2.82
same,glycan array binding signal (z-score),[45],13.5
same,glycan array binding signal (z-score),[46],3.07
same,glycan array binding signal (z-score),[47],6.6
same,glycan array binding signal (z-score),[48],-0.167
same,glycan array binding signal (z-score),[49],-0.186
same,glycan array binding signal (z-score),[50],-0.163
same,glycan array binding signal (z-score),[51],-0.169
same,glycan array binding signal (z-score),[52],-0.159
same,glycan array binding signal (z-score),[53],-0.176
same,glycan array binding signal (z-score),[54],-0.171
same,glycan array binding signal (z-score),[55],-0.146
same,glycan array binding signal (z-score),[56],-0.153
same,glycan array binding signal (z-score),[57],-0.185
